Inconclusive results are not listed. Activity calls are given as the source filed them. Calls come from the whole dose curve; as a rule, active = well fitted curve in the direction sought with a large enough effect; inconclusive = small, poorly fitted or top-dose-only effect, or another doubt; inactive = no such curve, though single readings can be large; an effect the other way counts as inactive or inconclusive. Where a SMILES comes first, the peptide text is derived from it. Bridges are numbered along the chain shown (N, C = ends). [ ]: non-standard residue; d: D form. hArg = N=C(N)NCCCC[C@H](N)C(=O)O; Mpa = O=C(O)CCS
Tests used:
[1] = qHTS of pediatric cancer cell lines to identify multiple opportunities for drug repurposing: Primary screen for BT-12 cells (AID 1347101);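 note: plate controls were DMSO for no effect and bortezomib positive control for full effect; nearly all actives have a fitted effect of over 25% in size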
Summary of the method: (§1)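 Cells (500-1,000/well) rested 5 h, then received compounds for 48 h; metabolically active cells were measured by CellTiter-Glo luminescence. Final concentrations spanned up to 46 µM (MIPE, 11-point) or 0.59 nM-46 µM (NPC, 8-point) in primary screens, 11-point in follow-ups.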

[2] = qHTS of pediatric cancer cell lines to identify multiple opportunities for drug repurposing: Primary screen for Rh18 cells (AID 1347102); note: % is set by controls: 0 for no effect and ±100 for the full control effect; nearly all actives have a fitted effect of over 65% in size
Summary of the method: as §1

[3] = qHTS of pediatric cancer cell lines to identify multiple opportunities for drug repurposing: Primary screen for OHS-50 cells (AID 1347103);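 note: plate controls were DMSO neutral control for no effect and bortezomib positive control for full effect; nearly all actives have a fitted effect of over 40% in size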
Summary of the method: as §1

[4] = qHTS of pediatric cancer cell lines to identify multiple opportunities for drug repurposing: Primary screen for RD cells (AID 1347104);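 note: plate controls were DMSO for no effect and bortezomib for full effect; nearly all actives have a fitted effect of over 55% in size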
Summary of the method: (§2)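 Quantitative HTS format: each compound titrated (MIPE 11 points from 0.78 nM, NPC 8 points from 0.59 nM) onto cells plated 5 hours earlier. After 48 h at 37 degrees C, CellTiter-Glo luminescence was recorded.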

[5] = qHTS of pediatric cancer cell lines to identify multiple opportunities for drug repurposing: Primary screen for MG 63 (6-TG R) cells (AID 1347105); note: % is set by controls: 0 for no effect and ±100 for the full control effect; nearly all actives have a fitted effect of over 50% in size
Summary of the method: as §2

[6] = qHTS of pediatric cancer cell lines to identify multiple opportunities for drug repurposing: Primary screen for control Hh wild type fibroblast cells (AID 1347106);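 note: series mostly up to about 46 µM; % is set by controls: 0 for no effect and ±100 for the full control effect; a drop in luminescence marks cytotoxicity and a rise apparent proliferation; nearly all actives have a fitted effect of over 55% in size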
Summary of the method: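 Viability after 48 h compound treatment at 37C, 500-1,000 cells/well, read as ATP luminescence with CellTiter-Glo. Primary screens used 11-point (MIPE, 0.78 nM-46 µM) or 8-point (NPC, 0.59 nM-46 µM) final concentrations; follow-up screens used 11-point dilutions.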

[7] = qHTS of pediatric cancer cell lines to identify multiple opportunities for drug repurposing: Primary screen for Rh30 cells (AID 1347107); note: series mostly up to about 46 µM; % is set by controls: 0 for no effect and ±100 for the full control effect; nearly all actives have a fitted effect of over 75% in size
Summary of the method: as §1

[8] = qHTS of pediatric cancer cell lines to identify multiple opportunities for drug repurposing: Primary screen for Rh41 cells (AID 1347108);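 note: series mostly up to about 46 µM; luminescence drop marks cytotoxic hits; nearly all actives have a fitted effect of over 70% in size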
Summary of the method: as §2

Measured: activity change, negative = cytotoxic

C[N+]1(C)CCCC(OC(=O)C(O)(c2ccccc2)c2ccccc2)C1 (stereo unspecified)
not listed: [8]
inactive: all other assays above

CCN(CC)CCOC(=O)C(c1ccccc1)c1ccccc1
not listed: [8]
inactive: all other assays above

CCCCCCCCCCCCCCCCCCO
inactive: all assays above

CCc1cccc(CC)c1NC(=O)CN(CC(=O)O)CC(=O)O
not listed: [8]
inactive: all other assays above

CC(C(=O)O)c1ccc2c(c1)Cc1cccnc1O2 (stereo unspecified)
not listed: [8]
inactive: all other assays above

CC(C)=CCC[C@@](C)(O)[C@H]1CC=C(C)CC1
inactive: all assays above

COc1ccc(Cc2cnc(N)nc2N)cc1OC
inactive: all assays above

CCOC(=O)[C@H](CCc1ccccc1)N[C@@H](C)C(=O)N1Cc2cc(OC)c(OC)cc2C[C@H]1C(=O)O
not listed: [8]
inactive: all other assays above

O=C(O)c1cc(=O)c2ccccc2o1
not listed: [8]
inactive: all other assays above

O=c1[nH]c(=O)n([C@H]2C[C@H](O)[C@@H](CO)O2)cc1I
not listed: [8]
inactive: all other assays above

Cc1ccc(S(=O)(=O)NC(=O)NC2CCCCC2)cc1
not listed: [8]
inactive: all other assays above

NC(N)=NCCN1CCCCCCC1
inactive: [1] 7.77% [at 0.745 µM] | [2] 6.63% [at 0.597 µM] | [3] 7.69% [at 0.73 µM] | [4] 3.85% [at 0.597 µM] | [5] 7.08% [at 0.597 µM] | [6] 3.36% [at 0.597 µM] | [7] 25.1% [at 0.597 µM]

CCCCCCCCCCCCCCCCC(C(=O)O)C(O)(CC(=O)O)C(=O)O (stereo unspecified)
not listed: [8]
inactive: all other assays above

O=C(NCC(O)CO)c1c(I)c(C(=O)NCC(O)CO)c(I)c(N(CCO)C(=O)CO)c1I (stereo unspecified)
inactive: all assays above

NC(=O)CCCCC1CCSS1 (stereo unspecified)
not listed: [8]
inactive: all other assays above

C[N+](C)(C)CC[N+]1(C)Cc2c(Cl)c(Cl)c(Cl)c(Cl)c2C1
not listed: [8]
inactive: all other assays above

O=C(O)[C@@H]1[C@H]2C[C@H]3c4[nH]c5ccccc5c4CCN3C[C@@H]2CC[C@@H]1O
not listed: [8]
inactive: all other assays above

Cn1c([N+](=O)[O-])cnc1COC(N)=O
not listed: [8]
inactive: all other assays above

Cc1cc(O)cc(C)c1Cl
not listed: [8]
inactive: all other assays above

C[C@@H](N)C(=O)O
not listed: [8]
inactive: all other assays above

Cc1cccc(Nc2ccccc2C(=O)O)c1C
not listed: [8]
inactive: all other assays above

NS(=O)(=O)c1ccc(C(=O)O)cc1
not listed: [8]
inactive: all other assays above

C[N+](C)(C)CC(O)CC(=O)[O-] (stereo unspecified)
not listed: [8]
inactive: all other assays above

CC1(C)S[C@@H]2[C@H](NC(=O)C(C(=O)O)c3ccccc3)C(=O)N2[C@H]1C(=O)O (stereo partly specified)
inactive: all assays above

CCCNC(C)(C)COC(=O)c1ccccc1
not listed: [8]
inactive: all other assays above

CC(=O)NS(=O)(=O)c1ccc(N)cc1
not listed: [8]
inactive: all other assays above

CN(C(=O)c1c(O)c2ccccc2n(C)c1=O)c1ccccc1
not listed: [8]
inactive: all other assays above

Cc1c(C)c2c(c(C)c1OC(=O)c1cccnc1)CC[C@@](C)(CCC[C@H](C)CCC[C@H](C)CCCC(C)C)O2
inactive: all assays above

CNCc1ccccc1
inactive: all assays above

CC(CSC(=O)c1ccccc1)C(=O)N1C[C@@H](Sc2ccccc2)C[C@H]1C(=O)O (stereo partly specified)
inactive: all assays above

NC(=O)[C@@H]1CSSCCC(=O)N[C@@H](CCCCN=C(N)N)C(=O)NCC(=O)N[C@@H](CC(=O)O)C(=O)N[C@@H](Cc2c[nH]c3ccccc23)C(=O)N2CCC[C@H]2C(=O)N1 ([Mpa][hArg]GDWPC-NH2; disulfide 1-7)
inactive: all assays above

Cc1cc(-n2nc3ccc(Cl)cc3n2)c(O)c(C(C)(C)C)c1
not listed: [8]
inactive: all other assays above

CCCNC(C)C(=O)Nc1c(C)csc1C(=O)OC (stereo unspecified)
not listed: [8]
inactive: all other assays above

C/C=C/C(=O)N(CC)c1ccccc1C
inactive: all assays above

O=C(O)CNC(=O)c1ccccc1I
inactive: all assays above

NC(=O)NC1NC(=O)NC1=O (stereo unspecified)
inactive: all assays above

Cc1cc(C)nc(NS(=O)(=O)c2ccc(N)cc2)n1
inactive: all assays above

FC(F)(F)C(Cl)Br (stereo unspecified)
inactive: all assays above

c1ccc2[nH]ccc2c1
inactive: all assays above

CCN1CC(CCN2CCOCC2)C(c2ccccc2)(c2ccccc2)C1=O (stereo unspecified)
inactive: all assays above

CN/C(=C\[N+](=O)[O-])NCCSCc1csc(CN(C)C)n1
inactive: all assays above

Nc1c2c(nc3c1CCC3)CCCC2
inactive: all assays above

O=C(O)Cc1ccc(CCNS(=O)(=O)c2ccc(Cl)cc2)cc1
inactive: all assays above

CC(=O)OC[C@H]1O[C@@](COC(C)=O)(O[C@H]2O[C@H](COC(C)=O)[C@@H](OC(C)=O)[C@H](OC(C)=O)[C@H]2OC(C)=O)[C@@H](OC(C)=O)[C@@H]1OC(C)=O
inactive: all assays above

CC(C)CCOC(=O)c1ccc(N(C)C)cc1
inactive: all assays above

CC(=O)N(CC(O)CO)c1c(I)c(C(=O)NCC(O)CO)c(I)c(C(=O)NCC(O)CO)c1I (stereo unspecified)
inactive: all assays above

NS(=O)(=O)c1cc(C2(O)NC(=O)c3ccccc32)ccc1Cl (stereo unspecified)
inactive: all assays above

COc1ccc(O)cc1
inactive: all assays above

NCc1ccc(S(N)(=O)=O)cc1
inactive: all assays above

CC1CCc2cc(F)cc3c(=O)c(C(=O)O)cn1c23 (stereo unspecified)
inactive: all assays above

O=C(NCCCN1CCOCC1)c1ccc(Cl)cc1
inactive: all assays above

Cc1cccc(C(=O)O)c1O
inactive: all assays above

COc1cc(O)cc(O)c1
inactive: all assays above

C=CCNC(N)=S
inactive: all assays above

CCCC(O)C(CC)CO (stereo unspecified)
inactive: all assays above

Source: PubChem BioAssay (NCATS)
